Compounds without any hit were thinned out: in the full panel of roughly 83,000, 20% have a hit.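 Method: cells in 96-well plates; compound added at one concentration; 48 h incubation; percent growth measured; values under 10 scored active.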 A number with no mark means an inactive call. The source made the active and inactive calls.

For this experiment, the system named is MDA-MB-468 breast. Put plainly: NCI-60 one-dose screen, 48 h (100 = growth as untreated, 0 = no growth, -100 = all killed). Conditions: 10 µM unless noted.
For `O=C(CSc1nnc(-c2ccc(Cl)cc2)n1-c1ccccc1)Nc1cccc(Cl)c1`, the growth is 79.8%.

Regarding `CSc1nc2c(c(=O)[nH]1)C1(C(=O)Nc3ccccc31)c1c(nc(SC)[nH]c1=O)N2`, the growth was 93.1%.

Take `COc1cc2cc(Oc3ccc(NC(=O)Nc4ccccc4)cc3)c(C)nc2cc1OCCN1CCCCC1`: the growth is 79.5%.

For `CO[C@H]1CC(O[C@@H]2/C(C)=C/C[C@@H]3C[C@@H](C[C@]4(CC[C@H](C)[C@@H](C5CCCCC5)O4)O3)OC(=O)[C@@H]3C=C(C)/C(=N/O)[C@H]4OC/C(=C\C=C\[C@@H]2C)[C@]43O)O[C@@H](C)C1O` (stereo not given in full), the growth is -87% (active).

For the molecule `O=C(Nc1ccc(/C=C2\SC(=O)N(Cc3ccc(OC(F)(F)F)cc3)C2=O)cc1)c1ccc(Cl)c([N+](=O)[O-])c1`, the growth is 12.5%.

Regarding `COC(=O)[C@@H](Cc1c[nH]c2ccccc12)NC(=O)[C@H](Cc1ccccc1)NCc1ccncc1`, the growth is 103%.

Regarding `CC(=O)c1nc(Nc2ccc(C)cc2)sc1C`, the growth was 93.1%.

In the case of `Fc1ccc(NCc2cn(-c3ccccc3)nc2-c2ccc(OCc3ccccc3)cc2)cc1Cl`, the growth is 119%.

For `O=[N+]([O-])c1ccc(Br)o1`, the growth is 105%.

As for `C#CCN(C)CCCOc1ccc(NC(=O)CCCCCCC(=O)NO)cc1Cl`, the growth is -0.749% (active).

In the case of `CCN1C(=O)N(CC)C2C1N=C(SCc1ccc(Cl)cc1)N2/N=C/C=C/c1ccccc1OC` (stereo not given), the growth is 40.5%.

As to `Cc1ccc(-c2noc(C)n2)cc1`, the growth is 101%.

Regarding `c1ccc2cc3nc4cc5ccccc5cc4nc3cc2c1`, the growth was 117%.

For `COc1ccc(C(Cc2ccccc2)NCCN2CCOCC2)cc1` (stereo not given), the growth was 99.6%.

For `Clc1ccc2c(NCCCNC3CCCCC3)ccnc2c1`, the growth was 85.3%.

Regarding `O=[N+]([O-])c1c(S(=O)(=O)O)cc2cc(S(=O)(=O)O)ccc2c1[N+](=O)[O-]`, the growth was 111%.

Take `CC(C)[C@H](NC(=O)Cn1cc(C(=O)O)nn1)C(=O)O`: the growth was 98.9%.

In the case of `Cc1ccc2c(c1)C(=O)/C(=C/c1cccc(F)c1)S2`, the growth is 84.7%.

With `CN(C)c1nc(N)nc(Cn2c(-c3nonc3N)nc3ccccc32)n1`, the growth was 23.2%.

Consider `N#Cc1c(-c2ccc(Cl)cc2)nc(NN=Cc2ccco2)nc1N1CCOCC1`, for which the growth was 30.9%.

Turning to `Nc1ccc(NC(=O)c2cccc(N)c2)cc1`, the growth is 94.2%.

For the molecule `CC(C)N1C(=O)/C(=c2\sc3n(c2=O)C2C(NN=3)N(C)C(=O)N2C)c2ccccc21` (stereo not given), the growth is 37.3%.

For `C#C[C@]1(O)CC[C@H]2[C@@H]3CC=C4c5sc(Nc6cc(Cl)ccc6OC)nc5CC[C@]4(C)[C@H]3CC[C@@]21C`, the growth was 4.64% (active).

As to `COc1ccc(-c2nnc(-c3ccc4c(c3)nc(-c3ccncc3)n4C3CCCCC3)o2)cc1`, the growth was 75.2%.

Turning to `CCCCCCCCCCCC[n+]1ccc(C(N)=O)cc1`, the growth was -42.1% (active).

(Values after PubChem BioAssay (NCI).)
